Data reported in PubChem BioAssay (NCATS).
Values joined by “and” are separate entries in the source; they are usually repeats but may differ in a detail not shown here. Identical values can stand only once. Records with an inconclusive call do not appear. Unmarked numbers belong to inactive results. Calls follow the shape of the dose curve; as a rule, active = well fitted activation curve with a large enough effect; inconclusive = small, poorly fitted or top-dose-only effect; inactive = no such curve, though single readings can be large or run the other way.

molecular target: Cellular tumor antigen p53 (Homo sapiens) (UniProt P04637); assay: Primary qHTS for small molecule compounds that upregulate eGFP-tagged delta133p53alpha (in N-terminal) cells. (AID 2060322); settings: NCI-H358 eGFP-delta133p53alpha fluorescence, 24 h; activation: hits give high values;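 also: cells pre-induced with doxycycline then dosed without doxycycline; series mostly up to about 56 µM; 0% = DMSO vehicle and 100% = reference activator; nearly all actives have a fitted effect of over 75% in size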
How it was run: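 NCI-H358 cells pre-induced 24 h with 10 ng/ml doxycycline for eGFP-delta133p53alpha, plated dox-free and exposed 24 h at 37C to titrated compounds. Fixed, Hoechst-stained; gated GFP peak intensity by laser scanning cytometry, normalized to DMSO (0%) and 57.5 uM 5-azacytidine (100%).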

Sequence of Cellular tumor antigen p53 (Homo sapiens) (P04637 whole entry, looked up): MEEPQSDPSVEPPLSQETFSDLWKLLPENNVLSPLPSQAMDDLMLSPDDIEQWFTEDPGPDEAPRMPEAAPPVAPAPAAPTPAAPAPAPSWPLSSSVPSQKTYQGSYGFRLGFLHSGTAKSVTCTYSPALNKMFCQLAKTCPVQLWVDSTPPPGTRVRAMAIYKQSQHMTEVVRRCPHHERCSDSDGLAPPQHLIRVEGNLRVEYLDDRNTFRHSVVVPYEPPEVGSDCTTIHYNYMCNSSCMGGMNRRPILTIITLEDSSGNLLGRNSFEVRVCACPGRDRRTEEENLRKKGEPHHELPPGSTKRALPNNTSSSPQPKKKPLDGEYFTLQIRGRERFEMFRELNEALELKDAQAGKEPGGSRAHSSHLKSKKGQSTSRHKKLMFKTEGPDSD

| Structure (SMILES) | activation |
| --- | --- |
| CC(=O)OC[C@]12[C@H](OC(C)=O)C(=O)[C@@H]3[C@@H](O)[C@@]14O[C@@]3(C)COC(=O)c1cccnc1[C@@H](C)[C@H](C)C(=O)O[C@@H]([C@H](O)[C@@H]2OC(C)=O)[C@]4(C)O | -8.04% |
| CC1=COC(OC2OC(CO)C(O)C(O)C2O)C2C(CO)CC(OC(=O)/C=C/c3ccc(O)cc3)C12 (stereo not drawn) | -9.16% |
| CC1(C)CC[C@]2(C(=O)O[C@@H]3O[C@H](CO)[C@@H](O)[C@H](O)[C@H]3O)CC[C@]3(C)C(=CCC4[C@@]5(C)C[C@@H](O)[C@H](O)[C@](C)(C=O)C5CC[C@]43C)[C@@H]2[C@@H]1O (stereo partly drawn) | -0.893% |
| COc1c2ccoc2cc2oc(CO[C@@H]3O[C@H](CO)[C@@H](O)[C@H](O)[C@H]3O)cc(=O)c12 | -23.2% |
| COc1cc2c(cc1OC)CC(=O)N(CCCNC[C@H]1Cc3cc(OC)c(OC)cc31)CC2 | -11.7% |
| Cc1ccc(C(C)C)c(O[C@@H]2O[C@H](CO)[C@@H](O)[C@H](O)[C@H]2O)c1 | -1.53% |
| CCOc1nc2cccc(C(=O)O)c2n1Cc1ccc(-c2ccccc2-c2nn[nH]n2)cc1 | -1.69% and 19.6% |
| COc1c(O[C@@H]2O[C@H](CO)[C@@H](O)[C@H](O)[C@H]2O)c(CCC(=O)O)cc2ccoc12 | -7.63% |
| COC(=O)C(Cc1ccccc1)NC(=O)c1ccccc1 (stereo not drawn) | 6.87% |
| C=CC1(C)C=C2C(=O)OC(=O)C3=C(CCCC3(C)C)C2(O)CC1 (stereo not drawn) | -22.9% |
| COC1(CC(C)C)NC(=O)C(O)(Cc2ccccc2)NC1=O (stereo not drawn) | -16.8% |
| Cc1cc(CNC(=O)c2cc(C(=O)NCc3ccc(F)c(C)c3)ncn2)ccc1F | 1.67% |
| CC1(C)CCCC2(C)C3=C(C(=O)OC3O)C(O)CC12 (stereo not drawn) | 9.92% |
| CC1=C(CO)CC(C(C)C2CCC3C4CC=C5CC(OC6OC(COC7OC(CO)C(O)C(O)C7O)C(O)C(O)C6O)CC(O)C5(C)C4CCC23C)OC1=O (stereo not drawn) | 3.05% |
| COc1ccc(C(O)C(C)OC2OC(CO)C(O)C(O)C2O)cc1 (stereo not drawn) | -7.63% |
| C=C1CCC2C(C)(C(=O)O)CCCC2(C)C1CCC(C)CC(=O)O (stereo not drawn) | -3.57% |
| C[C@]12CCC[C@](C)(C(=O)O)C1CCC13CC(CO)C(CCC12)C3 (stereo partly drawn) | -19.1% |
| CCCCC1CCN(CCCC(=O)c2ccccc2C)CC1 | 17% |
